Here are results for 59 compounds from PubChem BioAssay AID504465 (National Center for Advancing Translational Sciences (NCATS), 2011).

Out of some 2,100 compounds screened, about 210 (10%) were called active. About 53% were inconclusive and are not listed. The call rests on the fitted dose curve; in most records, active means well fitted inhibition curve with a large enough effect; inconclusive means small, poorly fitted or top-dose-only effect, or effect the other way; inactive means no such curve, though single readings can be large or run the other way. Some of the results follow.
Potency means the concentration at half of the fitted maximal effect.

The experiment is described as follows: IN Cell qHTS Assay for Inhibitors of the mTORC1 Signaling Pathway in MEF (Tsc2-/-, p53-/-) Cells: Sytravon. Further: nearly all actives have a fitted effect of over 60% in size. The settings on record: phospho-rpS6 immunofluorescence, 24 h; series mostly up to 38.3 µM; activity, negative = inhibition: at the top concentration. The text has this: NIH Molecular Libraries Probe Production Centers Network [MLPCN] NIH Chemical Genomics Center [NCGC] MLPCN Grant: NS059428-01 Assay Submitter (PI): Blenis, John; Hoffman, Greg; Harvard University NCGC Assay Overview: Thee mammalian target of rapamycin (mTOR) is an intracellular serine/threonine kinase Aberrant regulation of mTOR signaling plays a causative role in a number of human diseases, including cancer, benign tumors such as lymphangioleiomyomatosis (LAM) and Tuberous Sclerosis Complex (TSC), and metabolic diseases such as diabetes and obesity. This project aims to identify inhibitors of ribosomal protein S6 (rpS6) phosphorylation. The phosphorylation of rpS6 is a key event downstream of mTOR activation. The assay uses a phospho-specific antibody of phospho-rpS6 to detect inhibitors of mTOR activation. Mutations in the Tsc1 and Tsc2 genes are the underlying genetic lesions responsible for TSC, causing constitutive activation of the mTORC1 pathway and leading to profound effects on cell metabolism. Aberrant metabolism in cancer has recently received significant attention as a target to develop therapeutic agents in the treatment of cancer1. As Tsc2-/- cells have lost the ability to respond to energy and growth factor deprivation, these cells are unable to properly down regulate cellular biosynthetic processes in response to metabolic stress, and are thus extremely sensitive to glucose deprivation-induced death.2 A central goal of this project is to explore the unique cell survival and metabolic properties of cells with Tsc1 or Tsc2 by screening for compounds that selectively target the Tsc2-/- MEFs by screening both Tsc2-/- and WT MEF cell lines. We hope to better understand these aspects of TSC physiology in order to exploit them for therapeutic benefit.
NCGC IN Cell Assay Protocol: For quantitative high throughput analysis of mTORC1 signaling, we developed a cell-based assay for immuno-fluorescence based detection of rpS6 phosphorylation on the Acumen Explorer that will be used a platform for the primary small molecule screen. Mouse embryonic fibroblasts (MEFs) are cultured in 1536-well plates using DMEM + 10% FBS. Twenty-four hrs after plating, test compounds (solubilized in DMSO) are delivered and incubated with the cells for 24 hrs at 37 degree Celsius. Following the incubation, media with compound is aspirated and the cells are fixed in 4% paraformaldehyde (PFA) containing PBS + 0.2% TX-100. Next, PFA is aspirated, cells are washed two times with PBS plus 0.2% TX-100 and the cells are blocked for 1 hr at room temperature (blocking buffer: LiCOR Blocking Buffer plus 0.2% TX-100). This is followed by aspiration and staining with Alexa-488 conjugated-phospho-rpS6 Ser235/236 antibody for 2 hours at room temperature (Cell Signaling Technology # 4803, 1:50 dilution in blocking buffer). Cells are washed two times with PBS plus 0.2% TX-100, and stained with 10 uM propidium iodide (PI) for 20-25 minutes for cell number measurement (1:500 dilution of Hoescht staining is also added for IN Cell imaging). Active wells which are selected (based on Acumen results) are imaged on the IN Cell 1000 (GE Healthcare) using the D360/40X and HQ480/40X excitation filters for the Hoechst and Alexa-488 cytoplasmic stains, respectively. The fluorescence emission filters used were HQ460/40M and HQ535/50M for the Hoechst and Alexa-488 cytoplasmic stains, respectively. The normalized phospho-S6 staining is calculated as the ratio of […] for the single concentration rapamycin control (7.5 nM) and DMSO columns. […] Inhibition of the pathway is defined based on the normalized phospho-S6 intensity in rapamycin treated cells. Each treatment is reported as the % positive cells in the well, where thresholds are defined by selecting wells with the highest and lowest signal and differentiating between the % non-active and % active populations. […]
Take `Cc1ccc(C)c(CN2CCC(CNC(=O)Nc3ccc(Br)cc3F)CC2)c1`: the Potency is 14.7 µM (active).
For the compound `Cc1[nH]n2c(=O)cc(-c3ccc(Cl)cc3)nc2c1-c1ccccc1`, the “activity, negative = inhibition” value is -21.5% (inactive).
On to `O=C(Cn1cc(SCc2ccc(Cl)cc2)c2ccccc21)N1CCCC1`, for which the “activity, negative = inhibition” value was -8.71% (inactive).
Still for that read-out and setting: to `Cc1nc2nncn2c(NCc2ccc(Cl)cc2)c1C` belongs -6.25% (inactive); to `CC1=C(C(=O)Nc2ccccc2)C(c2cccnc2)n2nc(SCc3ccccc3F)nc2N1` (centres undefined), 4.84% (inactive).
With `Cc1ccc(NC(=O)Cn2c(=O)c(CNc3ccccc3)cc3cc4c(cc32)OCCO4)cc1`, the “activity, negative = inhibition” value is 0% (inactive).
As for `CCCC(=O)Nc1nnc(SCc2cc(=O)c3ccc(C)cc3[nH]2)s1`, the Potency was 3.69 µM (active).
Regarding `Cc1ccc(C(=O)Nc2c(C(=O)NCc3ccc(Cl)cc3)sc3nc(C)cc(C)c23)cc1`, the Potency was 11.7 µM (active).
Regarding `Cc1ccc2nc(N3CCC(C(=O)N4CCN(c5cccc(Cl)c5)CC4)CC3)[nH]c2c1`, the “activity, negative = inhibition” value was 10.7% (inactive).
`O=C(NCCc1ccccc1Cl)c1sc2ncccc2c1-n1cccc1`: the “activity, negative = inhibition” value is 1.3% (inactive).
Take `Oc1c(C(Nc2ccccn2)c2ccccc2F)ccc2cccnc12` (centres undefined): the “activity, negative = inhibition” value was -19.3% (inactive).
For `Cc1cccc(OCc2ccc(-c3nc(C#N)c(NCCN(C)C)o3)o2)c1`, the Potency is 5.85 µM (active).
On to `CC1=Nc2cc(C(=O)NC3CCCC3)ccc2Sc2ccc(Br)cc21`, for which the “activity, negative = inhibition” value was 5.6% (inactive).
Turning to `COc1ccc(CNC(=O)c2cc(-c3ccc(OC)c(OC)c3)nc3n[nH]c(-c4ccc(C)cc4)c23)cc1`, the Potency is 14.7 µM (active).
Consider `Clc1cccc(CSc2ccc(-c3cccs3)nn2)c1`, for which the “activity, negative = inhibition” value is -10% (inactive).
In the case of `CCN(CC)CCCNC(=O)c1nn(C)c2c1CSc1ccccc1-2`, the “activity, negative = inhibition” value was 3.66% (inactive).
Consider `CCOc1ccc(-c2c(C)nn3c(C)c(C(=O)Nc4cccc(Cl)c4C)cnc23)cc1OCC`, for which the “activity, negative = inhibition” value is -10.9% (inactive).
Same read-out and setting: to `COc1ccc(NC(=O)CCc2nc3c(C)nn(-c4ccc(C)cc4)c3n(C)c2=O)cc1` belongs -1.68% (inactive).
Consider `COc1ccc(-c2nn(C)c3sc(C(=O)Nc4cccc(F)c4)cc23)cc1OC`, for which the “activity, negative = inhibition” value was 0% (inactive).
Consider `COc1ccc(-n2cc(C(=O)N(CCN(C)C)Cc3ccccc3)c3ccccc3c2=O)cc1`, for which the “activity, negative = inhibition” value was -28.9% (inactive).
As to `Cc1ccc(C)c(CN2CCC(CNC(=O)c3cc4ccc5cccnc5c4[nH]3)CC2)c1`, the “activity, negative = inhibition” value is -15.8% (inactive).
On to `Cc1cccc(NC(=O)c2ccc(F)c(S(=O)(=O)NCc3ccc4c(c3)OCO4)c2)c1`, for which the “activity, negative = inhibition” value was 6.25% (inactive).
As to `COc1ccc2c(c1)CC(C(=O)Nc1cc(Cl)ccc1C)CO2` (centres undefined), the “activity, negative = inhibition” value is -4.95% (inactive).
Regarding `CN(CCCNC(=O)c1cc2c(Cl)nc3ccccc3c2s1)Cc1ccccc1`, the Potency was 18.5 µM (active).
For `CCc1ccc(CNC(=O)c2ccc(NC(=O)N3CCCCc4ccccc43)cc2)cc1`, the “activity, negative = inhibition” value was -0.195% (inactive).
In the case of `c1ccc(CNc2ncnc3[nH]ncc23)cc1`, the “activity, negative = inhibition” value is 6.25% (inactive).
With `O=C(Nc1ccc2oc(-c3ccc4ccccc4c3)nc2c1)c1cc(Br)ccc1Cl`, the Potency was 16.5 µM (active).
Take `CC(=O)N1c2ccc(S(=O)(=O)NCC3CCC(C(=O)Nc4cc(C)cc(C)c4)CC3)cc2CC1C` (centres undefined): the “activity, negative = inhibition” value was -17.7% (inactive).
Regarding `COc1cc(NC(=O)Cn2nc(C(F)(F)F)c3c2CCCC3)c(OC)cc1Cl`, the “activity, negative = inhibition” value is -24% (inactive).
Still for that read-out and setting: to `Cc1ccc(-n2c(SCc3ccccc3C)nc3[nH]ncc3c2=O)cc1C` belongs 0% (inactive).
Turning to `COC(=O)c1c(NC(=O)c2ccc(S(=O)(=O)N3CCCCC3)cc2)sc2c1CCN(C)C2`, the “activity, negative = inhibition” value was -14% (inactive).
On the same count and under the same terms, to `COc1cc(C(=O)N2CCc3c([nH]c4ccccc34)C2c2ccc(C)cc2)cc(OC)c1OC` (centres undefined) belongs -41.5% (inactive).
For the compound `Cc1c(C(=O)N2CCC(C)CC2)c(S(=O)(=O)N(Cc2ccccc2)C(C)(C)C)c(C)n1C`, the “activity, negative = inhibition” value is 0% (inactive).
Take `Cc1cccc(-c2noc(CNC(=O)c3ccc(C)cc3C)n2)c1`: the “activity, negative = inhibition” value was -7.27% (inactive).
On to `CC(CNC(=O)c1ccc2nc(CCc3ccccc3)oc2c1)c1ccccc1` (centres undefined), for which the “activity, negative = inhibition” value was -0.769% (inactive).
The same measure, in the same setting: to `O=C(CSCc1ccc(F)cc1)N1CCc2c([nH]c3ccccc23)C1c1ccc(Cl)cc1` (centres undefined) belongs -19.1% (inactive); to `CCc1ccc(NC(=O)c2ccc(F)c(S(=O)(=O)NC3CCCCCC3)c2)cc1`, 6.25% (inactive).
For the compound `O=C1CSC2(C(=O)N(Cc3cccc(C(F)(F)F)c3)c3ccccc32)N1c1ccc(F)c(F)c1` (centres undefined), the “activity, negative = inhibition” value was -6.7% (inactive).
On to `CCCS(=O)(=O)c1c(S(=O)(=O)CCC)c2cc(C(C)(C)C)ccn2c1C(=O)c1ccc(OC)c(OC)c1`, for which the Potency was 0.147 µM (active).
With `Cc1cc(C)c(NC(=O)c2cc(S(=O)(=O)NCCC3=CCCCC3)ccc2F)c(C)c1`, the “activity, negative = inhibition” value is 6.25% (inactive).
`Cc1ccccc1Nc1c(-c2cccc(N(C)C)c2)nc2ccc(Br)cn12`: the “activity, negative = inhibition” value is 24.1% (inactive).
Take `Cc1ccc(Nc2nc(Nc3ccc(C)c(C)c3)nc(N3CCOCC3)n2)cc1C`: the Potency is 0.656 µM (active).
In the case of `CC(C)COc1ccc(C(=O)NCC2(N3CCN(C)CC3)CCCCC2)cc1`, the Potency was 16.5 µM (active).
Consider `COc1ccc(N2C(=O)CCSC23C(=O)N(Cc2ccc(F)cc2)c2ccccc23)cc1Cl` (centres undefined), for which the “activity, negative = inhibition” value is -17.3% (inactive).
With `CCCCN1C(=O)C(O)(c2c[nH]c3ccccc23)c2cc(Br)ccc21` (centres undefined), the “activity, negative = inhibition” value is -6.22% (inactive).
As for `COc1ccc(-c2cc(C(=O)Nc3ccc4c(c3)OCO4)no2)cc1`, the “activity, negative = inhibition” value is -7.44% (inactive).
Turning to `Cc1cccc(NS(=O)(=O)c2ccc3[nH]c4c(c3c2)CCCCCC4)c1`, the “activity, negative = inhibition” value is -4.07% (inactive).
Turning to `O=C(NCC1CCN(Cc2ccccc2F)CC1)Nc1ccc(F)c(Cl)c1`, the “activity, negative = inhibition” value was -11.3% (inactive).
For the compound `CC(C)CS(=O)(=O)c1oc(-c2ccc(F)cc2)nc1S(=O)(=O)c1ccccc1`, the Potency is 0.656 µM (active).
Turning to `CC(=O)N1c2ccc(S(=O)(=O)NCC3CCC(C(=O)Nc4cccc(F)c4)CC3)cc2CC1C` (centres undefined), the “activity, negative = inhibition” value is -6.44% (inactive).
As for `CCCN(CCC)CCCNC(=O)C1CCN(c2nc3ccc(CC)cc3s2)CC1`, the Potency was 6.56 µM (active).
As for `COc1ccccc1Nc1c2c(nc3ccc(NC(=O)c4ccc(OC)c(OC)c4)cc13)CCCC2`, the Potency was 1.65 µM (active).
For `CCCS(=O)(=O)c1ncc(Cl)c(C(=O)N2CCN(c3ccc(OC)cc3)CC2)n1`, the “activity, negative = inhibition” value was 0% (inactive).
With `COc1ccc(C2=CC(c3ccc(F)cc3)n3ncc(C(=O)Nc4ccc(C)cc4)c3N2)cc1` (centres undefined), the “activity, negative = inhibition” value was -0.389% (inactive).
`COc1ccc(CNC(=O)CCCN2C(=O)CSc3c2c(C)nn3-c2ccccc2)cc1`: the “activity, negative = inhibition” value was -4.75% (inactive).
With `CC[C@@H](C)[C@@H](C(=O)Nc1ccc(C)cc1)N1Cc2ccccc2C1=O`, the “activity, negative = inhibition” value was -14.1% (inactive).
The same measure, in the same setting: to `COc1ccccc1C(=O)OCc1cc(=O)n2nc(C3CC3)sc2n1` belongs 0.274% (inactive).
For the compound `O=C(Nc1cccc(C(=O)N2CCN(c3ccc(Cl)cc3)CC2)c1)c1nsc2ccccc12`, the “activity, negative = inhibition” value was -20.5% (inactive).
Regarding `CCOc1ccc(CNC(=O)C2CCN(S(=O)(=O)c3ccc4c(ccn4C)c3)CC2)cc1`, the “activity, negative = inhibition” value is 0.0324% (inactive).
